Bioassay records as filed in PubChem.
TSG101-PTAP inh – qHTS Validation Assay for Inhibitors of HIV-1 Budding by Blocking the Interaction of PTAP/TSG101: Sytravon Library Screen. Tumor susceptibility gene 101 protein (Homo sapiens), Q99816. Potency, µM (doses to about 115 µM), hits mostly inhibitors. 44,000 tested, under 10 active. AID 1347069, 2019. Fluorescence polarization, FITC-PTAP peptide/Tsg101, 20 min; note: potency is the fitted concentration of half-maximal effect; 0% is about no effect
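Steps: Tsg101 binding domain (10 uM final) in HEPES pH 7.5/NaCl/Tween 20/EDTA/TCEP; add compound; add FITC-PTAP peptide (50 nM final); incubate 20 min r.t.; read polarization.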
GALK inh – qHTS Assay for Inhibitors of Human Galactokinase (GALK): NCGC Sytravon Library Screen. AID 1347072, 2019. P51570. recombinant GALK, Kinase-Glo ATP luminescence, 1 h. Potency, µM (top dose mostly 57.5 µM), without a hit: top-dose activity, negative = inhibition, hits mostly inhibitors. 44,000 tested, under 10 active;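 note: plate controls were full GALK reaction for no effect and reaction lacking GALK for full effect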
Target sequence (P51570 whole entry, looked up): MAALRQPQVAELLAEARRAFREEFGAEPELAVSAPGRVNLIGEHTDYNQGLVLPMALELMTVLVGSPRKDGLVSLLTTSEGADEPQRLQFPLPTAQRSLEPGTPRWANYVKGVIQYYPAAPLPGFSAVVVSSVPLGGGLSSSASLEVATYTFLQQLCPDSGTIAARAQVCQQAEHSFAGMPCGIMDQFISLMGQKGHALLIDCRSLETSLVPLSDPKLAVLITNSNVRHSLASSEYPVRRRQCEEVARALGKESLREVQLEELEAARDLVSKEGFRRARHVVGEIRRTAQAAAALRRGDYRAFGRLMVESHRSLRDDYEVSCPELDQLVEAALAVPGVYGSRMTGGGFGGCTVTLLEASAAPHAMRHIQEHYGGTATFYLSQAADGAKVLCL
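Luminescent ATP-depletion readout (Kinase-Glo Plus, 10 min) after 1 h RT reaction of 5 nM GALK, 35 uM ATP, 100 uM galactose, pH 8.0 HEPES buffer. Decreased kinase activity scored as inhibition.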
FH mod – Identification of activators of human fumarate hydratase by quantitative high-throughput screening | actives 0.22% (n = 54,000) | FH coupled MDH/diaphorase resazurin fluorescence, 15 min | AID 1347055, 2019 | Fumarate hydratase, mitochondrial (Homo sapiens), P07954 | Potency, µM (titrated, usually from 79.9 µM), for the others: at the highest dose activity change, negative = inhibition, most hits filed as inhibitors; note: potency is the fitted concentration of half-maximal effect; % is set by controls: 0 for no effect and ±100 for the full control effect; the screen sought activators but most active calls are inhibition curves; nearly all actives have a fitted effect of over 45% in size
GALC G270D up – A Novel Cell-Based Assay to Identify Small Molecules for B -Galactocerebrosidase. P54803. 145M-Twi-hGALC-G270D cells (Twitcher mouse brain line with human GALC G270D), HMU-beta-Gal fluorescence, 48 h. Potency, µM (top dose mostly 57.5 µM), most hits filed as activators. actives 0.1% (n = 45,000); note: potency is the fitted concentration of half-maximal effect; 0% is about no effect; nearly all actives have a fitted effect of over 65% in size
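Fluorescence readout: HMU-β-gal cleavage by mutant GALC (0.1 mM final, citrate/phosphate pH 5.2 with 1 mg/mL taurocholate), stopped with carbonate/bicarbonate plus Triton X-100. Cells: murine Twitcher 145M-Twi expressing human G270D GALC; qHTS for activators.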
B2AR arrestin ag – qHTS assay of beta-arrestin-biased ligands of beta2-adrenergic receptor: NCGC Sytravon Library Screen; HTLA Tango cells, beta-arrestin recruitment, luciferase luminescence, 18 h; Beta-2 adrenergic receptor (Homo sapiens), P07550; Potency, µM (titrated, usually from 46.1 µM), most hits filed as activators; 44,000 tested, under 10 active;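 note: potency is the fitted concentration of half-maximal effect; 0% = DMSO and full agonism = EC100 isoproterenol or metaproterenol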
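Tango cells expressing recombinant beta2-AR and beta-arrestin were treated with compounds (up to 46 microM titration) in DMEM with 1% FBS for 18 hr at 37 degrees C. Beta-arrestin recruitment drove tTA-dependent luciferase, read by luminescence; curves were fitted and classed.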
NTMT1 inh – Primary qHTS for Inhibitors of N-terminal methyltransferase 1 (NTMT1): MTaseGlo Assay; N-terminal Xaa-Pro-Lys N-methyltransferase 1 (Homo sapiens), Q9BV86; NTMT1 MTase-Glo SAH luminescence, purified enzyme; actives 2.5% (n = 59,000); Potency, µM (doses to about 114 µM), without a hit: top-dose activity change, negative = inhibition, actives largely listed as inhibitors;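 note: potency is the fitted concentration of half-maximal effect; plate controls were DMSO vehicle for no effect and no enzyme for full effect; nearly all actives have a fitted effect of over 65% in size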
Target sequence (Q9BV86 whole entry, looked up): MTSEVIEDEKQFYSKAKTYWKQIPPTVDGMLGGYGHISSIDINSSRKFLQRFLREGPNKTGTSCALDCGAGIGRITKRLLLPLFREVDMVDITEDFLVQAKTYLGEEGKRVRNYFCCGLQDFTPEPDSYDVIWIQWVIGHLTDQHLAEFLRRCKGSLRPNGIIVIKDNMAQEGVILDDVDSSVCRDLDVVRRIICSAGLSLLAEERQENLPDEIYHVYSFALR
* marks the source's active call; other numbers are inactive results; i = inactive; ? = inconclusive; . = no result given; ! = not active in a repeat; [ ] = dose if it differs, or a comment. Only a selection was taken, and hits are over-represented in it overall. Calls come from the whole dose curve; as a rule, active = well fitted curve in the direction sought with a large enough effect; inconclusive = small, poorly fitted or top-dose-only effect, or another doubt; inactive = no such curve, though single readings can be large; an effect the other way counts as inactive or inconclusive.

SMILES	TSG101-PTAP inh	GALK inh	FH mod	GALC G270D up	B2AR arrestin ag	NTMT1 inh
CC(=O)N1CCC(Nc2cc(C(=O)NC[C@H](O)CN3CCc4ccccc4C3)ncn2)CC1	.	.	.	.	.	2%
COc1ccc(OC)c(NC(=O)c2c(NCc3ccc(C)o3)sc3c2CCCCC3)c1	i	1%	2%	i	i	?
Cc1ncc(CCCN(C)C)cc1Nc1ncc2c(n1)-c1ccc(C(F)(F)F)cc1NC(=S)C2	.	.	23%	.	.	32µM*
CO[C@H]1C[C@@H]2CC[C@@H](C)[C@@](O)(O2)C(=O)C(=O)N2CCCC[C@H]2C(=O)O[C@H]([C@H](C)C[C@@H]2CC[C@@H](OP(C)(C)=O)[C@H](OC)C2)CC(=O)[C@H](C)/C=C(\C)[C@@H](O)[C@@H](OC)C(=O)[C@H](C)C[C@H](C)/C=C/C=C/C=C/1C	.	.	-8%[53.3 µM]	.	.	5%[29.8 µM]
O=c1oc2c(CN3CCOCC3)c(O)ccc2cc1-c1ccccc1	i	2%	-10%	25µM*	i	7%
COc1ccc(OC)c(NC(=O)CSc2n[nH]c(-c3ccccc3Cl)n2)c1	i	3%	7.9µM*	i	i	0%
O=C(NCCCNc1nc(Nc2cccc(NC(=O)N3CCCC3)c2)ncc1I)c1cccs1	.	.	-27%	.	.	40µM*
COc1ccc(-c2cc(C(=O)N3CCN(c4ccccc4OC)CC3)c3cc(C(C)C)ccc3n2)cc1	i	0%	-26%	i	i	7%
Cc1cc(N2CCN(c3ccccc3F)CC2)n2cnnc2n1	i	1%	-11%	i	i	-1%
Cc1cc(-c2ccccc2)nc2c(C(=O)Nc3ccc(Cl)c(Cl)c3)cnn12	.	.	.	.	.	-8%
CC(C)(C)c1cccc(NC(=O)Nc2nnc(-c3ccncc3)s2)c1	.	.	.	.	.	7%
CCCCNC(=O)c1nn(C)c2c1CSc1ccccc1-2	i	0%	-9%	i	i	79µM*
COc1ccc2nc(S(=O)Cc3ncc(C)c(OC)c3C)[nH]c2c1 (stereo unspecified)	.	.	5%[53.3 µM]	i	.	32µM*!
O=C(O)C(Cc1cc(I)c(O)c(I)c1)c1ccccc1 (stereo unspecified)	.	.	-11%[53.3 µM]	i	.	?
O=C(Nc1ccc(Cl)nc1)Nc1nnc(-c2ccncc2)s1	.	.	.	.	.	-21%
COc1cc(C(O)C(CO)Oc2ccc(CCCO[C@@H]3O[C@@H](C)[C@H](O)[C@@H](O)[C@H]3O)cc2OC)ccc1O (stereo partly specified)	.	.	1%[53.3 µM]	.	.	7%[29.8 µM]
Cc1cc(C)n2ncc(C(=O)Nc3ccc(C(C)(C)C)cc3)c2n1	.	.	.	.	.	8%[57.5 µM]
CCCCCCNC(=O)CCc1c(C)nc2nc(-c3cc(OC)cc(OC)c3)nn2c1C	i	9%	-6%	i	i	89µM*
COc1cc(Nc2nc(-c3ccncc3)nc3ccccc23)ccc1N1CCN(C)CC1	.	.	.	.	.	8.9µM*
COc1cc2c(Nc3ccc(Br)cc3F)ncnc2cc1OCC1CCN(C)CC1	.	.	2%	i	.	35µM*!
Clc1cccc(-n2ncc3c(NCCCN4CCOCC4)ncnc32)c1	i	2%	-5%	i	i	50µM*
O=C(O)c1cccc(CN2C(=O)/C(=C(\c3ccccc3)c3ccc(Cl)cc3)c3ccccc32)c1	.	.	?	.	.	28µM*
CC(C)NCCCn1c(Sc2cc3c(cc2I)OCO3)nc2c(N)ncnc21	.	.	2%	.	.	-7%[57.5 µM]
COCCCOc1ccnc(CS(=O)c2nc3ccccc3[nH]2)c1C (stereo unspecified)	.	.	3%	i	.	18µM*!
Cc1ccc(S(=O)(=O)Nc2cc(F)c(F)cc2C(=O)Nc2nc(-c3ccccc3)cs2)cc1	.	.	.	.	.	7%
SMILES	TSG101-PTAP inh	GALK inh	FH mod	GALC G270D up	B2AR arrestin ag	NTMT1 inh
Cc1c(-c2ccccc2)c(=O)oc2c(CN3CCN(C)CC3)c(O)ccc12	i	1%	5%	4.5µM*	i	-7%
C(=Nc1cccnc1)c1cccs1	.	.	.	.	.	0%[57.5 µM]
COc1cc(C2c3c(-c4cc(C)ccc4O)n[nH]c3C(=O)N2Cc2ccco2)cc(OC)c1OC (stereo unspecified)	i	-9%	22µM*	i	?	7%
CC(C)n1nc(-c2cc3cc(O)ccc3[nH]2)c2c(N)ncnc21	.	.	-14%	i	.	79µM*!
Cc1cc(Nc2ncc3cc(-c4c(Cl)cccc4Cl)c(=O)n(C)c3n2)ccc1F	.	.	5%	.	.	12%[57.5 µM]
CCC1CCc2nc3sc(C(=O)Nc4cccc(C(F)(F)F)c4)c(N)c3cc2C1 (stereo unspecified)	i	0%	-4%	10µM*	i	0%
COc1ccc(Cl)c(Nc2ncnc3cc(OCC4CCN(C)CC4)c(OC)cc23)c1	.	.	-2%	.	.	28µM*
COc1cccc(-c2nc3cc(NC(=O)c4ccc(C)c([N+](=O)[O-])c4)ccc3o2)c1	.	.	.	.	.	79µM*
COc1cc2c(NC3CCN(C)CC3)nc(N3CCCN(C)CC3)nc2cc1OCCCN(C)C	.	.	.	.	.	-18%
C[n+]1cc(NC(=O)c2cccc(C(=O)Nc3cc4ccccc4[n+](C)c3)n2)cc2ccccc21	.	.	?	.	.	50µM*
CC(=O)Nc1sc2c(c1-c1ccc3nc[nH]c3c1)CCNC2	.	.	.	.	.	50µM*
Cc1ccc(OCC(=O)NCC(c2ccc(Cl)cc2)N2CCCCC2)cc1 (stereo unspecified)	i	0%	-7%	i	i	79µM*
c1cncc(-c2ccc(CNc3nc(C4CCCC4)nc4ccccc34)cc2)c1	.	.	.	.	.	9%
O=C(CN1C(=O)N/C(=C\c2cccn2-c2cccc(C(=O)O)c2)C1=O)Nc1cccc(Cl)c1	.	.	.	.	.	79µM*
Cc1oc(-c2cccc(Cl)c2)nc1CS(=O)(=O)CC(=O)NCc1ccccc1Cl	i	-3%	3%	i	i	89µM*
C=C(C)C(=O)O[C@H]1CC2=CC(C/C(C)=C\[C@H]3OC(=O)C(=C)[C@H]13)OC2=O (stereo partly specified)	.	.	5%[53.3 µM]	.	.	7%[29.8 µM]
CO[C@@H]1[C@]2(O)C(=O)N3/C=C\C(C)(C)c4[nH]c5ccccc5c4/C=C\3C(=O)N2[C@]23[C@H](CO)C(C)(C)N2c2ccccc2[C@]13O	.	.	-1%[53.3 µM]	.	.	11%[29.8 µM]
Cc1ccsc1/C=C/C1=NCCCN1C	.	.	3%[53.3 µM]	i	.	13µM*
